The test system of experiment [1] is AURKA.
For experiment [2], the system named is AurkA.

Take `COc1cc(-c2cncc(-c3cnn(C4CCNCC4)c3)c2)cc(OC)c1OC` [K05908]: the Kinases covered entry in the experiment on ACVR1 was “ACVR1”; in the experiment on ACVRL1, “ACVRL1”; with BMPR1A it was “BMPR1A”; in the experiment with BMPR1B, “BMPR1B”.
`CCn1c(-c2nonc2N)nc2c(C#CC(C)(C)O)nc(OCCNC)cc21.Cl` [GSK949675]: the Kinases covered result in the experiment with AKT1 is “AKT1”; with AKT2 it was “AKT2”.
For `CNC(=O)c1c(F)cccc1Nc1nc(Nc2cc3c(cc2OC)CCN3C(=O)CN(C)C)nc2[nH]ccc12` [GSK1838705], the Kinases covered result in the experiment with ALK was “ALK”.
In the case of `CNCc1ccc(-c2cc(-c3nc(-c4ccc(S(=O)(=O)C(C)C)cc4)cnc3N)on2)cc1` [VE-822], the Kinases covered entry in the experiment with ATM was “ATM”; in the experiment with ATR, “ATR”.
On to `CS(=O)(=O)c1ccc(-c2cnc(N)c(C(=O)Nc3ccccc3)n2)cc1` [VE-821], for which the Kinases covered entry in the experiment on ATR is recorded as “ATR”.
On to `COc1ccccc1-c1cc(/C=C2\C(=O)Nc3ncc(Br)cc32)cc(Br)c1O` [GW442130X], for which, in the experiment on AURKA [1], the Kinases covered result is recorded as “AURKA”.
The same measure, in the same setting: in the case of `CN1C(=O)c2ccccc2N(C)c2nc(Nc3cnn(C4CCNCC4)c3)ncc21` [XMD-17-51] it was “AURKA”.
For `CCn1cc(-c2ccnc3[nH]c(-c4cccc(CN(C)C)c4)cc23)c(-c2ccc(NC(=O)N(C)C)cc2)n1` [GSK1070916], the Kinases covered result in the experiment on AURKB is recorded as “AURKB”.
On to `Cn1ccc2ncnc(Oc3ccc(Nc4nc5ccccc5[nH]4)cc3)c21` [TPKI-72], for which the Kinases covered result in the experiment on AURKB was “AURKB”.
`COc1cc(C=NNc2ncnc3c2cnn3-c2ccccc2)ccc1O` [GW513184X]: the Kinases covered entry in the experiment on AurkA [2] is “AurkA”.
In the case of `CC(C)N1CC(=O)N(C)c2cnc(Nc3cccc(S(=O)(=O)CCN4CCOCC4)c3)nc21` [BI00009348], the Kinases covered result with BMPR2 was “BMPR2”.
With `C=CC(=O)Nc1cc(-n2c(=O)ccc3cnc4ccc(-c5ccc(NS(C)(=O)=O)cc5)cc4c32)ccc1C` [BMX-IN-1], in the experiment on BMX, the Kinases covered result is recorded as “BMX”.
With `COc1ccc2[nH]c3c4[nH]c5ccc(OC)cc5c4c4c(c3c2c1)C(=O)NC4=O` [GW296115X], the Kinases covered result with BRSK1 was “BRSK1”; in the experiment with BRSK2, “BRSK2”.

For the origin of these results see PMC7826789 (International Journal of Molecular Sciences, 2021).
